Laboratory results as given in PubChem BioAssay AID1159580 (chemical genetic matrix, 2015).
About 2,000 (36%) of roughly 5,500 compounds were called active. Inconclusive results (about 18%) are left out. Rule as the data show it: active = normalized growth mostly below about 0.91 (no sharp cut-off); inconclusive = no clear call, values can overlap the other calls; inactive = mostly above about 0.92. This is one part of the list.

Experiment: chemical genetic growth profiling, strain panel (AID 1159580);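 also: tested at 20 µM; growth read once vehicle control cultures reached saturation at 30 °C; 1 = growth at the plate median or of vehicle wells; lower values mean less growth of the strain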
Conditions: S. cerevisiae deletion strains, growth OD

Measured: normalized growth

O=C(/C=C/c1ccc(O)c(O)c1)OC(Cc1ccc(O)c(O)c1)C(=O)O (stereo not given)
inactive: locus YAL021C, strain ccr4, active compounds read low 1.07 | locus YAL026C, strain drs2, active compounds read low 1.03 | locus YAL030W, strain snc1, active compounds read low 1.01 | locus YBL061C, strain skt5, active compounds read low 1.05 | locus YBR009C, strain hhf1, active compounds read low 1.01 | locus YBR023C, strain chs3, active compounds read low 1.04 | locus YBR171W, strain sec66, active compounds read low 1.01 | locus YBR231C, strain swc5, active compounds read low 0.994 | locus YBR279W, strain paf1, active compounds read low 1.02 | locus YCL011C, strain gbp2, active compounds read low 1.02 | locus YCL016C, strain dcc1, active compounds read low 1.05 | locus YCL061C, strain MRC1, active compounds read low 1.03 | locus YCL069W, strain vba3, active compounds read low 1.02 | locus YCR088W, strain abp1, active compounds read low 1.02 | locus YDL005C, strain med2, active compounds read low 1.01 | locus YDL040C, strain nat1, active compounds read low 1.02 | locus YDR001C, strain nth1, active compounds read low 1.02 | locus YDR069C, strain doa4, active compounds read low 1.03 | locus YDR137W, strain rgp1, active compounds read low 1.09 | locus YDR159W, strain sac3, active compounds read low 0.922 | locus YDR195W, strain ref2 1.07 | locus YDR297W, strain sur2, active compounds read low 1.02 | locus YDR334W, strain swr1, active compounds read low 1.04 | locus YDR335W, strain msn5, active compounds read low 1.03 | locus YDR392W, strain spt3, active compounds read low 0.885 | locus YEL003W, strain gim4, active compounds read low 0.999 | locus YEL037C, strain rad23, active compounds read low 1.02 | locus YEL061C, strain CIN8 (second series), active compounds read low 1.02 | locus YER015W, strain faa2, active compounds read low 1.01 | locus YER016W, strain bim1, active compounds read low 1.04 | locus YER111C, strain swi4, active compounds read low 1.01 | locus YER155C, strain BEM2 (second series), active compounds read low 0.997 | locus YFR010W, strain ubp6, active compounds read low 0.997 | locus YGL167C, strain pmr1, active compounds read low 1.01 | locus YGL173C, strain kem1, active compounds read low 0.995 | locus YGL227W, strain vid30, active compounds read low 1.02 | locus YGL240W, strain doc1, active compounds read low 1.04 | locus YGL253W, strain hxk2, active compounds read low 1.05 | locus YHR013C, strain ard1, active compounds read low 0.999 | locus YHR027C, strain rpn1, active compounds read low 1 | locus YHR030C, strain SLT2, active compounds read low 0.982 | locus YHR079C, strain IRE1, active compounds read low 0.989 | locus YHR142W, strain chs7, active compounds read low 1.04 | locus YJL092W, strain hpr5, active compounds read low 1.02 | locus YJL095W, strain BCK1 (second series), active compounds read low 1.03 | locus YJL095W, strain BCK1, active compounds read low 0.999 | locus YJL115W, strain asf1, active compounds read low 1.02 | locus YJL129C, strain trk1, active compounds read low 1.03 | locus YJL154C, strain vps35, active compounds read low 1.02 | locus YJL164C, strain tpk1, active compounds read low 0.99 | locus YJL166W, strain qcr8, active compounds read low 1.03 | locus YJL187C, strain SWE1, active compounds read low 1.03 | locus YJR066W, strain TOR1, active compounds read low 0.912 | locus YKL160W, strain elf1, active compounds read low 1.04 | locus YKR026C, strain gcn3, active compounds read low 1.03 | locus YKR091W, strain srl3, active compounds read low 1.01 | locus YLL001W, strain dnm1, active compounds read low 1 | locus YLL026W, active compounds read low 1.02 | locus YLL041C, strain sdh2, active compounds read low 1.02 | locus YLR027C, strain aat2, active compounds read low 1.04 | locus YLR113W, strain HOG1, active compounds read low 0.979 | locus YLR221C, strain rsa3, active compounds read low 0.989 | locus YLR258W, strain gsy2, active compounds read low 1.01 | locus YLR262C, strain YPT6 (second series), active compounds read low 1.05 | locus YLR320W, strain mms22, active compounds read low 1 | locus YLR342W, strain FKS1, active compounds read low 1.02 | locus YLR357W, strain rsc2, active compounds read low 1.04 | locus YLR370C, strain arc18, active compounds read low 1.03 | locus YLR384C, strain iki3, active compounds read low 1 | locus YML120C, strain ndi1, active compounds read low 0.994 | locus YMR058W, strain fet3, active compounds read low 0.932 | locus YMR125W, strain sto1, active compounds read low 1.02 | locus YMR129W, active compounds read low 1.02 | locus YMR205C, strain PFK2, active compounds read low 1.08 | locus YMR231W, strain pep5, active compounds read low 1.01 | locus YNL071W, strain lat1, active compounds read low 1.01 | locus YNL183C, strain NPR1, active compounds read low 0.905 | locus YNL209W, strain ssb2, active compounds read low 1 | locus YNL248C, strain rpa49, active compounds read low 1.03 | locus YNL322C, strain KRE1 (second series), active compounds read low 1.03 | locus YNR049C, strain mso1, active compounds read low 1.02 | locus YOR001W, strain rrp6, active compounds read low 0.965 | locus YOR070C, strain gyp1, active compounds read low 1.01 | locus YOR080W, strain dia2, active compounds read low 1.02 | locus YOR083W, strain WHI5, active compounds read low 0.988 | locus YOR106W, strain vam3, active compounds read low 1.05 | locus YOR231W, strain MKK1, active compounds read low 1 | locus YOR265W, strain rbl2, active compounds read low 1.01 | locus YOR270C, strain vph1, active compounds read low 1.07 | locus YOR290C, strain snf2, active compounds read low 1.04 | locus YPL051W, strain arl3, active compounds read low 1.04 | locus YPL078C, strain atp4, active compounds read low 1.06 | locus YPL106C, strain sse1, active compounds read low 1.06 | locus YPL240C, strain hsp82, active compounds read low 1.02 | locus YPL256C, strain CLN2, active compounds read low 1
